# Screens: PubChem BioAssay, several laboratories
# Mtb betalactam: beta-lactam sensitization of Mtb H37Rv; M. tuberculosis H37Rv growth with meropenem, percent inhibition; inhibition, % at 25 µM; 0.27% of 330,000 active; call rule not given here;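 also: growth measured after seven days incubation then overnight dye step; 0% = bacteria only wells and 100% = bacteria with antibiotic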
# GDH-TPI counter-1: counter-screen for M. tuberculosis FBA inhibitors: GDH-TPI coupled enzymes. GDH-TPI coupled enzyme counterscreen, NADH absorbance. inhibition, % at 4.8 µM. 1.2% of 360,000 active. AID 588335; in the data active = inhibition above about 30%;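 also: 0% = DMSO wells and 100% = wells lacking the enzyme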
# DUSP3 inh: DUSP3 (human) phosphatase inhibition; inhibition, % at 13.3 µM; AID 1654; 0.52% of 290,000 active; recombinant VHR phosphatase, pNPP absorbance; in the data active = inhibition above about 50%
# Target sequence (P51452 whole entry, looked up): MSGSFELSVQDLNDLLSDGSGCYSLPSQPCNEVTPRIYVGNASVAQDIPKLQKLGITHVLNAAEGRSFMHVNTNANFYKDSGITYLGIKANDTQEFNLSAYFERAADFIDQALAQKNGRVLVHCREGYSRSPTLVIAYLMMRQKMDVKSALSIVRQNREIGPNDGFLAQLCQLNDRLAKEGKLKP
# Mtb hypoxia inh: Mtb hypoxia fluorescent reporter inhibition; 0.1% of 300,000 active; M. tuberculosis hypoxia-regulated fluorescent reporter, fluorescence; AID 1159583; fluorescence inhibition, % (no concentration beside the values); in the data active = fluorescence inhibition mostly above about 23%, no sharp cut-off; inactive = mostly below about 17%
# Mtb FBA inh: inhibits M. tuberculosis FBA enzyme; P9WQA3; purified M. tuberculosis FBA, fluorescence read-out; inhibition, % at 1 µM; 2.3% of 360,000 active;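 also: 0% = vehicle and 100% = reference inhibitor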
# Target sequence (P9WQA3 whole entry, looked up): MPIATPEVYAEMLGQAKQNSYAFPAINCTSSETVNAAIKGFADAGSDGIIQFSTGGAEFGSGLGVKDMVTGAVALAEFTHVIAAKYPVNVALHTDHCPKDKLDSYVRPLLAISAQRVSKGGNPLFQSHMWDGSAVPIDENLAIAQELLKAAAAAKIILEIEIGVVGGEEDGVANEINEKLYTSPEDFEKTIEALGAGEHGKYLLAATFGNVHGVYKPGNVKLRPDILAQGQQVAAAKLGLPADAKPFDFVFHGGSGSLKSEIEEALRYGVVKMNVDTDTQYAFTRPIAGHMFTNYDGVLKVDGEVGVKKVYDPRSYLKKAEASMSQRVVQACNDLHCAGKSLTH
# Mtb FBA inh conf: Mtb FBA inhibition, confirmed; purified M. tuberculosis FBA, fluorescence read-out; inhibition, % at 1 µM; shares compounds with Mtb FBA inh; 78% of 5,600 active;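 also: 0% = vehicle wells and 100% = reference inhibitor wells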
# GDH-TPI counter-2: counter-screen for M. tuberculosis FBA inhibitors: GDH-TPI coupled enzyme inhibition; GDH-TPI coupled enzyme counterscreen, fluorescence; shares compounds with Mtb FBA inh; 81% of 5,600 active; inhibition, % at 1 µM; in the data active = inhibition above about 10%
# * marks the source's active call; other numbers are inactive results; · = no result shown; + = active, no number. The list is not random: actives were taken first. Their share in the collection is about 3.6%. Rule as the data show it, unless noted: active = inhibition above about 27%; inactive = the rest.
SMILES,Mtb betalactam,GDH-TPI counter-1,DUSP3 inh,Mtb hypoxia inh,Mtb FBA inh,Mtb FBA inh conf,GDH-TPI counter-2
Cc1cc(C)c2cc(C#N)c(NCCCNC(=O)c3cccnc3)nc2c1,·,9.9,·,·,46.7*,31.8*,30.2*
Cc1ccc2nc3[nH]c(=O)[nH]c(=O)c3c(N)c2c1,·,6.0,·,14.4,105.1*,-9.1,-5.3
N#C/C(=C\c1ccccn1)c1nc2ccccc2s1,18.5,1.9,32.9,3.7,-1.1,·,·
COc1cccc(Sc2ccccc2C=NNC(N)=O)c1,·,·,·,3.9,·,·,·
COCCNC(=O)C1CC1C(NP(=O)(c1ccccc1)c1ccccc1)c1ccccc1 (stereo not given),·,·,·,2.6,·,·,·
CC1=C[C@@H]2c3cccc4[nH]cc(c34)C[C@H]2N(C)C1,-6.0,1.0,1.9,·,82.0*,51.8*,49.2*
COCCNc1oc(-c2ccc(F)cc2)nc1C#N,-10.4,9.1,16.4,5.9,107.1*,7.7,-0.5
CCCn1c(=O)c2c(C(=O)OCC)cc(-c3ccco3)nc2n(CCC)c1=O,·,6.2,-33.7,-2.2,41.0*,166.4*,124.3*
COc1ccc(NCC(=O)NN=C(C)c2cc3ccccc3o2)cc1,·,·,·,11.9,·,·,·
CCOC(=O)CNC(=O)CSc1nnc(-c2ccccc2)n1Cc1ccco1,-3.0,-5.6,35.9,·,98.1*,50.2*,39.0*
CN(C)CCNC(=O)c1ccccc1-c1cc2ccccc2c(=O)o1,0.1,3.0,2.4,8.4,1.3,·,·
COc1ccc(C2Nc3ccccc3C(=O)N2c2ccccc2)cc1COc1ccccn1 (stereo not given),-1.5,-5.0,20.9,11.8,90.4*,89.7*,75.1*
COc1cccc(C=Nn2nnc3c(cnn3-c3ccccc3)c2=O)c1,·,·,·,19.8,·,·,·
Cc1ccc(C)c(N(C(=O)c2snc(C(N)=O)c2N)C(C(=O)NCC2CCCO2)c2ccc(C)o2)c1 (stereo not given),1.3,2.2,-2.9,10.7,37.1*,53.7*,47.6*
O=C(NN=Cc1ccc(F)cc1)c1cc(-c2ccccn2)nc2ccccc12,·,·,·,-2.1,·,·,·
COc1ccc(OCC(=O)Nc2cc(-c3nn(C)c(=O)c4ccccc34)ccc2N2CCOCC2)cc1,-0.5,-1.6,-15.2,-1.9,27.3*,6.4,-2.5
O=[N+]([O-])c1nn(-c2ccc(Cl)cc2)n(O)c1=NCc1cccnc1,99.2,14.1,10.5,·,3.0,·,·
N#Cc1ccc(-c2nc3ccc(Br)cn3c2Cc2ccccc2C(F)(F)F)cc1,·,·,·,·,0.6,·,·
CCCc1c(O)c2ccccc2[nH]c1=O,10.0,-9.1,37.6,5.9,29.9*,49.7*,41.6*
CCCCC1CCCO[C@@](C(=O)NCc2cc(C)n(C)n2)(C(F)(F)F)C1 (stereo not given in full),·,·,·,10.1,·,·,·
CC1CN(C(C)CO)C(=O)Cc2cc(NC(=O)Nc3ccc(C(F)(F)F)cc3)ccc2OC1CN(C)S(=O)(=O)c1ccc(Cl)cc1 (stereo not given),·,·,·,13.7,·,·,·
Cc1ccc2nc(-c3ccc(O)cc3)oc2c1,2.0,3.7,12.7,·,65.9*,67.8*,45.8*
COc1ccc(C(=O)NN=c2oc3ccccc3cc2C(N)=O)cc1,·,·,·,21.7,·,·,·
C=CCSc1nnc(-c2sc(-c3ccccc3)nc2C)n1C,-14.1,12.8,3.6,16.8,63.6*,2.3,-3.5
O=C(O)CN1C(=O)S/C(=C\c2cccnc2)C1=O,4.6,12.7,4.4,11.5,1.6,·,·
SMILES,Mtb betalactam,GDH-TPI counter-1,DUSP3 inh,Mtb hypoxia inh,Mtb FBA inh,Mtb FBA inh conf,GDH-TPI counter-2
C[C@H](NC(=O)c1cc2cc(Cl)ccc2n1C)C(=O)N1CCC(C(=O)O)CC1,3.3,4.6,13.3,0.4,2.5,·,·
Fc1ccc(-c2cnc(-c3cccs3)o2)cc1,4.5,11.5,39.6,7.2,60.6*,81.2*,70.5*
O=C(Cc1ccc(Br)cc1)NNC(=O)c1cccs1,-11.3,-3.0,·,12.3,-3.3,·,·
O=C(CCN1CCN(c2ccccc2)CC1)NN=Cc1ccccc1O,·,·,·,14.1,·,·,·
CC1(C(=O)Nc2ccc3c(c2)OCO3)Cc2c(-c3ccccc3)ccnc2O1 (stereo not given),·,7.1,·,·,-0.4,·,·
O=C(O)c1ccc2nc(-c3ccccc3)sc2c1,0.4,4.0,-12.9,-0.1,2.9,·,·
CNC(=O)C1(C)Cc2c(-c3ccc4c(c3)OCO4)ccnc2O1 (stereo not given),·,2.2,·,·,49.1*,+,+
CCN(CC(=O)NCc1ccc(F)cc1)C(=O)/C=C/c1cc(OC)ccc1OC,·,16.4,20.6,6.2,44.8*,+,194.1*
O=C(NN=C1CCCc2ccccc21)c1ccc([N+](=O)[O-])cc1,·,·,·,23.8,·,·,·
COC(=O)Cc1ccc(OCc2ccc(Cl)nc2)cc1,-4.7,-5.0,6.7,-10.3,53.3*,147.9*,102.3*
CCCOc1ccc(-c2cc(C(=O)NCC3CCCO3)c3ccccc3n2)cc1 (stereo not given),89.3,13.9,14.9,·,28.0*,176.7*,153.6*
COc1cc(CNc2ccc3[nH]c(=O)[nH]c3c2)ccc1OCc1ccccc1F,-0.7,2.6,3.6,2.4,13.2,·,·
O=C(O)C(Oc1ccc2cc(-c3ccc(Cl)cc3)c(=O)oc2c1)c1ccccc1 (stereo not given),-5.9,4.4,2.3,-1.8,103.7*,+,+
Nn1c(SCc2ccccc2F)nnc1-c1ccccn1,4.2,9.2,12.8,5.9,42.2*,81.2*,70.7*
CC(C)Cc1cc(-c2ccco2)c(C#N)c(N)n1,-3.3,6.1,11.9,·,53.5*,168.9*,145.1*
CC(=O)O[C@]1(C(C)=O)CCC2C3C=C(Cl)C4=CC(=O)C5CC5[C@]4(C)C3CC[C@@]21C (stereo not given in full),·,·,·,-2.4,·,·,·
Cc1cc(OCC(=O)NCCCN2CCCC2=O)c2c(C)cc(=O)oc2c1,-3.6,10.9,-0.7,1.0,103.2*,-7.8,-5.5
CCOC(=O)c1cnn2c(C)cc(-c3ccccc3)nc12,-1.0,17.4,17.5,-6.7,53.7*,+,+
COc1ccc(CCn2c(N)c(C(=O)NCc3ccco3)c3nc4ccccc4nc32)cc1,4.9,17.5,-5.6,-0.8,85.0*,+,197.8*
COc1ccc2oc(C(=O)NC3(C)CCS(=O)(=O)C3)c(C)c2c1 (stereo not given),-9.9,12.0,·,3.4,39.5*,+,+
COc1ccc(C2Nc3ccccc3C(=O)N2Cc2ccco2)cc1COc1ccc(NC(C)=O)cc1 (stereo not given),-6.3,12.2,2.6,·,40.6*,3.4,-4.2
CCCCCCc1cc2cc(C(=O)OCC)c(=O)oc2cc1O,-1.4,9.0,-4.9,-7.0,43.7*,136.1*,97.0*
COc1ccc(OCC(=O)NN=C(C)c2cc3ccccc3o2)cc1,·,·,·,10.6,·,·,·
